# Rows were chosen to be rich in hits. Some 2% of all compounds tested hit in one or more screens of this group.
# M4 antag = CHRM4 antagonism in calcium assay; CHO-hM4 cells, ACh EC80, Fluo-8 calcium fluorescence; AID 624125; P08173; inhibition, % at 3 µM; 0.73% of 360,000 active;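 active means inhibition above its plate's cutoff, the mean inhibition of sample wells plus 3 SD, cut at about 27% in these data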;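 further: 0% = acetylcholine EC80 with DMSO and 100% = DMSO without agonist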
# Target sequence (P08173 whole entry, looked up): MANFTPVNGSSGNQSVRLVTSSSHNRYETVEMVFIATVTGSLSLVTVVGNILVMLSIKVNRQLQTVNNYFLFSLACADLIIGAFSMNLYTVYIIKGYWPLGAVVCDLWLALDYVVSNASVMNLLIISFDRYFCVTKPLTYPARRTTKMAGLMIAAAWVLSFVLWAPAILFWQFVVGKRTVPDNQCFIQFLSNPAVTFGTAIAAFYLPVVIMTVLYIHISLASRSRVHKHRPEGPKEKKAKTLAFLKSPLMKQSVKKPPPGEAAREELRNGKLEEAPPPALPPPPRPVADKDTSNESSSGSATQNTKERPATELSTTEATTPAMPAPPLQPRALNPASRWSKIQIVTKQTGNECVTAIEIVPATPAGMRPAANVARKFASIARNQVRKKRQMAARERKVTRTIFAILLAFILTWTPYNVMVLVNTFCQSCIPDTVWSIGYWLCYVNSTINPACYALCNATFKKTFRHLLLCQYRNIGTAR
# M4 ag = CHRM4 agonism in calcium assay; CHO-K1 hM4/Gqi5, Fluo-8 calcium fluorescence; vehicle 0%, full acetylcholine response 100%; activation, % at 3 µM; 0.14% of 360,000 active; P08173;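 active means activation above the run mean over all test wells plus 3 SD, cut at about 32% in these data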;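 further: peak over basal fluorescence ratio per well then scaled between controls; 0% = DMSO wells and 100% = acetylcholine at EC100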
# M1 PAM parental = counter-screen for M1 PAMs: effect in parental CHO-K1 cells; 0.02% of 360,000 active; ATP EC20, Fluo-8 calcium fluorescence; 0% at ATP EC20, 100% at ATP max; activation, % at 3 µM;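 active means activation above the run cutoff, the mean activation of all test compounds plus 3 SD, cut at about 40% in these data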;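 further: peak over basal fluorescence ratio in a 140 s read after ATP addition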
# CHO-K1 Ca antag = counter-screen for M1 antagonists: effect in parental CHO-K1 cells | ATP-induced calcium, Fluo-8 fluorescence | inhibition, % at 3 µM | 0.6% of 360,000 active;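 active means inhibition above a per-plate cutoff, the plate's mean sample inhibition plus 3 SD, cut at about 24% in these data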;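 further: 0% = DMSO plus EC80 ATP and 100% = DMSO alone without ATP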
# CHO-K1 Ca ag = M1 agonist counterscreen hit in parental CHO-K1 cells. Fluo-8 calcium fluorescence; scaled to maximal ATP response, vehicle zero. activation, % at 3 µM. 0.48% of 360,000 active. AID 602248; in the data active means activation above about 15%;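 further: untransfected CHO-K1 host cells lacking M1 receptor as counterscreen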
# CHRM4 PAM = potentiates acetylcholine response at human M4 receptor; P08173; CHO-K1 hM4/Gqi5, Fluo-8 calcium fluorescence, ACh EC20; 0% = ACh EC20, 100% = maximal ACh; activation, % at 3 µM; 0.4% of 360,000 active;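 active means activation above its plate's cutoff, the mean activation of sample wells plus 3 SD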
# An asterisk follows results filed as active.
SMILES,M4 antag,M4 ag,M1 PAM parental,CHO-K1 Ca antag,CHO-K1 Ca ag,CHRM4 PAM
CN1CCN(c2ccc(CNS(=O)(=O)c3ccc(F)cc3Cl)cc2)CC1,5.1,1.7,-9.4,-0.9,0.1,19.6*
CC(C(=O)O)N1c2cccc3cccc(c23)S1(=O)=O (stereo not drawn),-1.2,-0.1,-15.4,-4.2,0.0,1.5
COc1ccc(-c2cn3c(C)c(C(=O)N4CCCc5ccccc54)sc3n2)cc1,-7.4,3.3,8.3,7.5,0.1,-9.3
Cc1ccccc1NC(=O)c1sc2nc[nH]c(=O)c2c1C,9.8,0.9,-14.2,23.9*,-0.4,6.0
CC(=O)c1ccc(NC(=O)Nc2ccncc2)cc1,-5.4,3.6,1.7,-3.6,2.8,-4.8
CCC(C)C(NC(=O)C1CCC(C)CC1)C(=O)NC(C(=O)OC)C(C)C (stereo not drawn),-2.5,1.8,-6.4,-3.1,-0.2,20.3*
O=c1[nH]c(C2CCN(S(=O)(=O)c3ccc(F)cc3)CC2)nc2c1nnn2Cc1ccc2c(c1)OCCO2,80.7*,-1.0,-0.4,-2.1,-0.5,-12.0
CCOC(=O)/C=C1\SCC(=O)N1CC(=O)NC12CC3CC(CC(C3)C1)C2,6.8,0.1,-5.8,24.4*,0.0,-10.3
Cc1ccc(NC(=O)Cc2ccc(Cl)c(Cl)c2)cc1S(=O)(=O)N(C)C,13.2,10.2,8.6,8.0,9.0,-11.8
CC(NC(=O)Nc1ccc(Cl)cc1)c1ccccc1 (stereo not drawn),5.8,6.2,4.6,1.2,28.6*,-7.7
CCCn1c(SCC(=O)N2N=C3/C(=C/c4ccc(OC)cc4)CCCC3C2c2ccc(OC)cc2)n[nH]c1=O (stereo not drawn),13.3,17.9,15.9,10.3,24.5*,-6.7
Fc1cccc(F)c1-n1c(CN2CCCC2)csc1=S,68.1*,21.3,14.1,-2.4,0.7,8.5
O=C1C(=Cc2cccn2-c2ccc(O)cc2)C(=O)c2ccccc21,-8.2,1.9,29.9,-21.9,1.4,13.8
COc1cc(NS(=O)(=O)c2ccc(NC(=O)/C=C/c3cccc([N+](=O)[O-])c3)cc2)ncn1,-0.8,0.2,14.6,2.2,-0.1,-1.4
CCC1CCCCN1S(=O)(=O)c1ccc([N+](=O)[O-])cc1 (stereo not drawn),28.3*,-0.7,-10.6,18.8,0.1,-14.0
Cc1cc(NC(=O)C2CC(=O)N(c3cccc(Cl)c3)C2)no1 (stereo not drawn),4.8,2.3,9.1,2.8,15.6*,2.5
COc1ccc(N2C(=O)c3cccc4c(N(C)CCO)ccc(c34)C2=O)cc1,1.4,7.4,11.1,2.5,11.3,1.3
O=C(COC(=O)C12CC3CC(CC(Br)(C3)C1)C2)N1CCOCC1,-3.1,4.1,12.2,12.1,16.6*,-3.9
CCOc1ccc(NS(=O)(=O)c2ccc(C(=O)NCc3cccnc3)cc2)cc1,-2.1,3.8,-9.3,7.7,0.8,1.2
CC(C)Oc1ccc(C(CCNCc2ccc(O)cc2)c2ccccc2)cc1 (stereo not drawn),23.8,14.1,2.4,14.7,20.8*,-16.2
COc1ccc(Nc2nc3cc(C)ccc3cc2C#N)cc1,5.2,2.2,12.7,-6.7,2.9,-7.6
CCOCCCn1c(=S)[nH]c2cc(C(=O)N3CCC(C(N)=O)CC3)ccc2c1=O,3.6,0.2,-6.8,24.6*,-0.3,4.6
COc1ccccc1NC(=O)CN1CCN(C2c3ccccc3-c3ccccc32)CC1,-0.2,1.2,48.0*,-27.8,4.2,0.3
Cc1ccc(NS(=O)(=O)c2cccc3cccnc23)cc1Cl,-7.6,1.2,1.5,-6.7,0.5,-3.5
O=C(O)C1CCN(S(=O)(=O)c2ccc3[nH]ccc3c2)CC1,1.9,1.6,-13.9,26.4*,0.2,-6.0
SMILES,M4 antag,M4 ag,M1 PAM parental,CHO-K1 Ca antag,CHO-K1 Ca ag,CHRM4 PAM
CN(C)CCCOC(=O)C1c2ccccc2Oc2ccccc21,94.6*,1.3,-3.1,16.7,1.1,-16.7
O=C(OCCN1CCCCC1)c1ccccc1Br,5.6,10.9,-7.6,-2.1,3.0,-16.0
COc1ccc(C(=O)C(C)[n+]2ccc(C)c3ccccc32)cc1[N+](=O)[O-] (stereo not drawn),27.0*,3.9,-9.3,15.8,2.5,-14.2
COc1ccc(CNC(=O)COC(=O)[C@H](Cc2c[nH]c3ccccc23)NC(=O)c2cccs2)cc1,30.7*,12.5,9.0,5.2,2.2,-23.5
COCC(=O)N(Cc1cc2ccc(C)cc2[nH]c1=O)c1cccc(C)c1,-3.7,0.2,5.9,-3.8,0.1,-4.7
CCc1ccc2c(c1)C(c1ccc(N3CCOCC3)cc1)=NNC(c1ccncc1)=N2,-6.3,0.3,8.8,-9.0,0.1,0.6
COc1ccc(CCN2CC(O)=C(c3nc(C)cs3)C2=N)cc1OC,0.1,0.8,-5.2,14.9,0.5,6.8
CN1C(=O)N(C)C(c2ccccc2Cl)C2=C1CC(C)(C)CC2=O (stereo not drawn),-3.0,-0.5,20.0,-11.2,0.3,3.7
O=C(c1ccc(C(F)(F)F)cc1)c1c[nH]c(C(=O)NCCCn2ccnc2)c1,7.1,0.1,16.3,-1.7,0.3,-4.4
N#CC1=C2SCN(Cc3ccccc3)CN2C(=O)CC1c1cccs1 (stereo not drawn),-19.1,1.6,0.7,27.0*,0.9,6.6
O=C(CN1CCCc2ccccc21)NC(=O)NCc1ccco1,5.0,0.3,10.9,1.0,1.4,16.8
COc1cccc(-c2cnc(C(O)c3c(C)ccc4ccccc34)[nH]2)c1 (stereo not drawn),5.8,4.5,1.9,2.6,19.6*,1.0
COc1ccccc1N1CCN(C(=O)C(C)N(c2ccc(C)cc2)S(C)(=O)=O)CC1 (stereo not drawn),-2.2,5.2,17.4,-8.3,2.4,-0.9
CC(=O)Oc1ccc(C(=O)Nc2cc(C)ccc2NC(=O)COc2ccccc2)cc1,6.6,14.1,14.6,-32.6,4.5,-3.8
c1ccc(NN(Cc2ccncc2)c2ccccc2)cc1,-1.1,-1.7,7.3,-3.4,0.0,3.5
CCOc1ccc(CCN2C(=O)C(=O)N([C@@H](CC(C)C)CN3CCC[C@@H]3CN3C(=O)C(=O)NC[C@@H]3Cc3ccccc3)C[C@@H]2CC(C)C)cc1,-14.6,-0.1,22.3,-26.2,0.3,7.3
COc1ccccc1NC(=O)COC(=O)c1c(C)nn(-c2ccccc2)c1C,5.8,17.3,5.6,-15.3,7.7,-0.9
OC(CNCC(c1ccc(Cl)cc1Cl)c1c[nH]c2ccccc12)c1ccccc1 (stereo not drawn),13.1,13.1,14.6,2.1,15.8*,-8.4
CCOC(=O)N1CCN(c2ccnc3cc(Cl)ccc23)CC1,77.2*,6.3,-4.0,-12.0,4.0,-22.9
O=C1CN(C(=O)COC(=O)CNC(=O)c2ccccc2)c2ccccc2N1,2.3,1.2,25.8,-5.0,2.0,2.0
